The term inhibition denotes the change of the read-out against control, counted positive when it falls.

Screen size: about 91,000 compounds; about 310 (0.34%) were called active. No stated cut-off is given here; in the data, active means inhibition above about 80%; inactive means the rest. Shown is part of a subset that was picked to be rich in actives.

Here are results for 93 compounds from PubChem BioAssay AID707 (Columbia University Molecular Screening Center, 2007).

The target in the assay is Bifunctional epoxide hydrolase 2 (Homo sapiens) (UniProt P34913). Kind of assay: soluble epoxide hydrolase inhibitors, primary screen, biochemical, human sEH (AID 707). The conditions noted are these: recombinant human sEH enzymatic activity assay; at 2 µM; hits give high values.
Chain of Bifunctional epoxide hydrolase 2 (Homo sapiens) (P34913 whole entry, looked up): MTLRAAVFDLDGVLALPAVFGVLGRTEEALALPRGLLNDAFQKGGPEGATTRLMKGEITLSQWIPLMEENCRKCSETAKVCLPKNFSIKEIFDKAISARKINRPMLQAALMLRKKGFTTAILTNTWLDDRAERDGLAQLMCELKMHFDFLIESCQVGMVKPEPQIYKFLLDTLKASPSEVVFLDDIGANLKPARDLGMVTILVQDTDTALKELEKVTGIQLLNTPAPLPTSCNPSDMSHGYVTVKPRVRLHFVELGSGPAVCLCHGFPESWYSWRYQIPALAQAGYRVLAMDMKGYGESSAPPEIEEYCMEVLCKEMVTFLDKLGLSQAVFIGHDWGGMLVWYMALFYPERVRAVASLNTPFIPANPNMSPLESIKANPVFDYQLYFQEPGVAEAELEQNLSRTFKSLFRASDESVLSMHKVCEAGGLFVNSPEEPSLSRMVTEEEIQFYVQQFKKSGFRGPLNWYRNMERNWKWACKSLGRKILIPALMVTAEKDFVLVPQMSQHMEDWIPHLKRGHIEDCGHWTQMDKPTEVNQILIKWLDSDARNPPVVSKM
Take `C/C(=N/NC(=O)c1ccc(NC(=O)c2ccc(F)cc2)cc1)c1ccccc1`: the inhibition is -3.4% (inactive).

Regarding `NC(=O)C1(N2CCCCC2)CCN(C(=S)Nc2ccc(Cl)cc2)CC1`, the inhibition is 0.6% (inactive).

As to `CC(=O)Nc1ccccc1C(=O)C(=O)Nc1ccc(F)cc1`, the inhibition was -20.5% (inactive). As to `O=C(/C=C\NCC(=O)c1ccccc1)c1ccccc1`, the inhibition is 2.3% (inactive). For the compound `Cc1noc(C)c1S(=O)(=O)N(CC(=O)NCc1ccc(Cl)cc1)c1ccc2c(c1)OCO2`, the inhibition was 14.5% (inactive). On to `O=C(Nc1ccc2oc(-c3ccc4ccccc4c3)nc2c1)c1cccs1`, for which the inhibition was 34.6% (inactive). Turning to `Cc1cc(OC(=O)c2c(Cl)cccc2Cl)nc(C)n1`, the inhibition is -21.2% (inactive). Next, `Fc1ccccc1COc1ccccc1CNCc1ccncc1`: 5.2% (inactive); `COc1ccc(-c2cc(C(=O)n3cnc4ccccc43)c3ccccc3n2)cc1`: -13.6% (inactive); `CCc1c(C)nc2ncnn2c1N1CCC(C(=O)NCc2ccc3c(c2)OCO3)CC1`: 83.3% (active). `CC(=O)c1cnc(SCCN2C(=O)c3ccccc3C2=O)nc1C`: the inhibition is 8.1% (inactive). For `Cc1nc(Cl)c2oc3ccccc3c2n1`, the inhibition was 0.8% (inactive). For `CC1CCN(C(NC(=O)c2ccco2)C(=O)c2ccccc2)CC1` (stereo not drawn), the inhibition was -0.8% (inactive). In the case of `CCCCNC(=O)CSc1nnc(-c2ccco2)n1C`, the inhibition is -1.7% (inactive).

Turning to `COc1ccc(/C=C(/NC(=O)c2ccc(C)cc2)c2nc3ccccc3[nH]2)cc1OC`, the inhibition is 1.8% (inactive). `O=C(CN1C(=O)NC2(CCCC2)C1=O)Nc1ccc(F)c(F)c1F`: the inhibition is -1.5% (inactive).

For `COc1ccccc1CSc1nc2ccccc2[nH]1`, the inhibition is -2.6% (inactive). Take `Cc1occc1C(=O)NNC(=S)NCC(C)C`: the inhibition is -18% (inactive). For `CC1CCCCN1CC(=O)NCc1ccc2c(c1)OCO2` (stereo not drawn), the inhibition is 3.9% (inactive).

For `CCOC(=O)N1CCN(c2c(NCCCN3CCCC(C)C3)c(=O)c2=O)CC1` (stereo not drawn), the inhibition was -4.6% (inactive).

For the compound `CC(C)CNC(=S)NNC(=O)c1ccccc1OC(F)F`, the inhibition was -9.6% (inactive). Turning to `Cc1ccc(NC(=S)N/N=C2/CCCc3c(C)cc(C)cc32)cc1`, the inhibition was -9.1% (inactive).

`CC(C)c1ccc(/C=C/C(=O)NNC(=O)c2cccnc2)cc1`: the inhibition was -2.9% (inactive).

For the compound `COc1ccc(CCNC(=S)NC(=O)/C=C/c2ccc(C)cc2)cc1OC`, the inhibition is -0.9% (inactive). As to `CCOC(=O)COc1cc(OCC(=O)OCC)c2c(=O)cc(-c3ccccc3)oc2c1`, the inhibition is -14.8% (inactive). As to `COc1ccc(CCNC(=O)c2ccc3c(c2)NC(=O)C(N2CCOCC2)S3)cc1OC` (stereo not drawn), the inhibition was 100% (active). On to `CCC(=O)Nc1ccc(C(=O)Nc2cc(C)on2)cc1`, for which the inhibition is -8.6% (inactive). On to `C=CCNc1nc(N)c(C(=C(C#N)C#N)c2ccccc2)s1`, for which the inhibition is 4.9% (inactive). Take `COc1ccccc1N(C)S(=O)(=O)c1ccc(C(=O)N2CCC(C(N)=O)CC2)cc1`: the inhibition is 12.9% (inactive). As to `CCOC(=O)/C(=C\c1ccc([N+](=O)[O-])cc1)C(=O)c1cc(C(C)=O)c(Nc2ccccc2)s1`, the inhibition is 10.3% (inactive). `COc1ccc(NC(=O)Nc2ccc3nsnc3c2)cc1`: the inhibition is 75.6% (inactive).

`COc1ccccc1NC(=O)[C@H](COCc1ccccc1)NC(=O)OC(C)(C)C`: the inhibition is -8.8% (inactive). With `Cc1c(NC(=O)CCCOc2ccccc2)cccc1[N+](=O)[O-]`, the inhibition is 11.7% (inactive). In the case of `O=C(NNC(=O)c1cccnc1)Nc1ccccc1`, the inhibition was -21.5% (inactive). Regarding `CCCCNC(=O)c1onc(CSc2cccc(OC)c2)c1C(=O)O`, the inhibition was -10.5% (inactive). Regarding `CC1=NN(C(=O)Cc2ccc(C)cc2)C(O)(c2cccnc2)C1` (stereo not drawn), the inhibition was 3.6% (inactive). `COc1cccc(-c2nnc(SCCOc3ccc4c(C)cc(=O)oc4c3)o2)c1`: the inhibition was 12.2% (inactive). For `O=C(c1ccccc1)C(Cn1cncn1)C(Sc1ccccc1)c1ccccc1` (stereo not drawn), the inhibition was -1.8% (inactive).

In the case of `COc1ccccc1OCCNc1cc(N2CCOCC2)ccc1[N+](=O)[O-]`, the inhibition was -3.3% (inactive). On to `Cc1ccccc1CSCCNC(=O)c1ccc(N(C)S(=O)(=O)c2ccccc2)cc1`, for which the inhibition was 36.1% (inactive). As for `COc1ccc(/C=C2\CCCC3C2=NN(C(=O)c2scnc2C)C3c2ccc(OC)cc2)cc1` (stereo not drawn), the inhibition is -10.6% (inactive). Turning to `CC(Cc1cccs1)NC(=O)NC1CCCCC1` (stereo not drawn), the inhibition was 92.6% (active).

As to `COc1ccc(C(=O)NC(=S)Nc2ccccc2N2CCN(S(C)(=O)=O)CC2)cc1OC`, the inhibition is 12.4% (inactive).

Turning to `ONC(=Nc1ccc(Cl)cc1)c1ccccc1Cl`, the inhibition was -9.2% (inactive). As for `CCC(=O)OCc1c(C(F)(F)F)nn(C)c1Oc1cccc(C(F)(F)F)c1`, the inhibition is 7.8% (inactive). For `Cc1ccccc1N/N=C/c1ccc(N2CCOCC2)cc1` the value was -9.2% (inactive); for `Cc1cc2c(c(=O)n1C)C(C(C)C)C(C#N)=C(N)O2` (stereo not drawn), -3.6% (inactive); for `N#Cc1ccsc1NC(=O)CN1CCCCC1`, -1.4% (inactive).

As to `O=C(COC(=O)c1ccccc1NC(=O)c1ccco1)Nc1ccc2c(c1)OC(F)(F)O2`, the inhibition was 28.3% (inactive). Regarding `O=C(CNC(=O)OCc1ccccc1)Oc1cc2oc(=O)cc(-c3ccccc3)c2cc1Cl`, the inhibition is -5.2% (inactive).

As to `Cn1c2ccccc2n2c(=O)c(=O)n(CC(=O)c3ccc(F)cc3)nc12`, the inhibition was -2% (inactive). Take `O=C(CN1CCCCCC1)Nc1ccc(Br)cc1Br`: the inhibition is 9.4% (inactive). Take `Cc1[nH]nc(-c2ccc(OCc3cnn(-c4ccccc4)c3)cc2O)c1Oc1ccc(Cl)cc1`: the inhibition was 11.4% (inactive). On to `Cc1ccc2nc(SCc3nnc(-c4ccccc4[N+](=O)[O-])o3)c(C#N)cc2c1`, for which the inhibition was 0.2% (inactive). Consider `CCOC(=O)Nc1ccc(S(=O)(=O)N(C)C(C)C)cc1`, for which the inhibition was 1.6% (inactive). Consider `CSCc1cc(N2CCOCC2)nc(SCc2ccc(Cl)cc2Cl)n1`, for which the inhibition is -22.1% (inactive). As to `COc1cc(C(=O)NC(=S)NCc2ccco2)cc(OC)c1OC`, the inhibition was 12% (inactive). On to `CCOc1ccc(S(=O)(=O)Nc2nc3cc(OC)ccc3s2)cc1`, for which the inhibition was -14.5% (inactive). Next, `CCN(CC)CCNc1ccc(Cl)cc1[N+](=O)[O-]`: 6.5% (inactive). `CC(C)C(OC(=O)c1cccs1)C(=O)NC1CCCCC1` (stereo not drawn): the inhibition was -8.3% (inactive).

Turning to `CONC(=O)c1cc(OCC(F)(F)F)ccc1OCC(F)(F)F`, the inhibition is 6% (inactive). Next, `Nc1nc(Br)c2ccccc2c1-c1ccc(F)cc1`: 4.8% (inactive). For `c1ccc2c(C[n+]3csc4ccccc43)cccc2c1`, the inhibition is -9% (inactive). As for `O=C(c1ccc(F)cc1)c1c[nH]c(C(=O)NCc2cccnc2)c1`, the inhibition was -11.2% (inactive).

Turning to `CS(=O)(=O)N(CC(=O)Nc1ccc(F)cc1F)c1cccc([N+](=O)[O-])c1`, the inhibition was 1.3% (inactive). `Cc1onc(-c2c(Cl)cccc2Cl)c1C(=O)c1c[nH]c(C(=O)NC2CC2)c1`: the inhibition was 2% (inactive).

For `CC(C)NS(=O)(=O)c1ccc(NC(=O)C2CCCCC2)cc1`, the inhibition was -3.1% (inactive).

As for `CCCCCC(=O)Nc1ccc2oc(-c3ccncc3)nc2c1`, the inhibition was 84.3% (active). Next, `Cc1ccc(-c2csc(N(Cc3ccco3)C(=O)c3cccs3)n2)cc1`: -9.9% (inactive). With `CC(C)N(c1ccccc1)c1ncnc(NCCC(=O)O)c1[N+](=O)[O-]`, the inhibition is -1.2% (inactive). For the compound `Cc1nn(CC(=O)Nc2nc3ccccc3s2)c(C)c1[N+](=O)[O-]`, the inhibition is -6.1% (inactive). On to `COc1ccc(C(=O)N2CCc3cc(OC)c(OC)cc3C2c2cccc([N+](=O)[O-])c2)cc1` (stereo not drawn), for which the inhibition was 0.6% (inactive). For the compound `COc1cccc(/C=N/NC(=O)C(=O)N2CCCC2)c1`, the inhibition is -4.3% (inactive). Next, `CCOc1ccc(C(CCc2ccccc2)NC(=O)c2ccc(OC)c(OC)c2)cc1OCC` (stereo not drawn): -23.6% (inactive); `CC(=O)c1cccc(NC(=O)Nc2ccc(C)cc2)c1`: 48.2% (inactive).

Turning to `CCCCNC(=O)CSc1nc2ccc(NC(=O)CSc3nnc(COc4ccccc4C)n3C)cc2s1`, the inhibition is 88.5% (active).

As to `Cc1ccsc1C(C(=O)NC1CCCCC1)N(C(=O)Cc1cccs1)C1CC1` (stereo not drawn), the inhibition is 5.3% (inactive). For `Cc1ccc(-n2c(C)cc(/C=C(\C#N)C(=O)NCC3CCCO3)c2C)cc1` (stereo not drawn) the value was 10.8% (inactive); for `CC(C)CC(=O)N1CCC(O)(CS(=O)(=O)Cc2ccccc2)CC1`, 1.9% (inactive).

Regarding `C=CCNc1cnn(-c2ccc(C)cc2)c(=O)c1Cl`, the inhibition is 1.9% (inactive).

On to `CS(=O)(=O)N1CCN(c2ccc(C(=O)NC3C4CC5CC(C4)CC3C5)cc2[N+](=O)[O-])CC1` (stereo not drawn), for which the inhibition was -10.1% (inactive). Take `Cc1ccc(C)c(NC(=O)C2Cc3ccccc3CN2C(=O)OCc2ccccc2)c1` (stereo not drawn): the inhibition was -5.4% (inactive). As for `CC(=O)Nc1cccc(/C(C)=N/NC(=O)c2ccccc2Cl)c1`, the inhibition is 7.7% (inactive). Next, `O=C(Cn1cncn1)N/N=C/c1c2ccccc2cc2ccccc12`: 2% (inactive); `COc1cccc(NC(=O)C2c3cc(OC)c(OC)cc3C(=O)N(C)C2c2cccnc2)c1` (stereo not drawn): -8.1% (inactive).

For the compound `CCCC(=O)NC(Nc1ccccc1OC)C(Cl)(Cl)Cl` (stereo not drawn), the inhibition was 6.5% (inactive). `Cc1ccc(OCC(=O)N/N=C/c2ccncc2)cc1`: the inhibition was -19.2% (inactive). For the compound `O=C(/C=C/c1ccc(Cl)cc1Cl)NCc1ccco1`, the inhibition is 19.3% (inactive). On to `Cc1c(Br)c([N+](=O)[O-])nn1C(C)C(=O)Nc1nccs1` (stereo not drawn), for which the inhibition is -4.7% (inactive). As for `CN(C)Cc1ccccc1C1(O)c2ccccc2CSc2ccccc21` (stereo not drawn), the inhibition is 5.7% (inactive). Turning to `O=C(ON=C1CCN(S(=O)(=O)c2ccccc2)CC1)c1ccc(Cl)cc1`, the inhibition is 2.3% (inactive).

Turning to `CC1(C)CC(=O)C(C=NCCN2CCN(C(=S)Nc3cccc(Cl)c3)CC2)=C(O)C1`, the inhibition is 13.9% (inactive). As to `COc1cc(C(=O)N2CCN(C/C=C/c3ccccc3)CC2)cc(OC)c1C`, the inhibition was -12.7% (inactive).
